Bioassay records: PubChem BioAssay, NMMLSC
A selection: hits, their analogues and other compounds. The true share with any hit is near 1.2%.
RGS16-Gao = regulators of human RGS16-Galphao interaction. 220,000 tested, 0.38% active. bead-based flow cytometry RGS16-Galphao binding, fluorescence; actives lie on both sides. AID 1441. binding response (% of control), % at 10 µM. O15492+P09471; call rule not given here;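 further: Galphao activated by GDP with aluminum fluoride before binding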
Target sequence (O15492 whole entry, looked up): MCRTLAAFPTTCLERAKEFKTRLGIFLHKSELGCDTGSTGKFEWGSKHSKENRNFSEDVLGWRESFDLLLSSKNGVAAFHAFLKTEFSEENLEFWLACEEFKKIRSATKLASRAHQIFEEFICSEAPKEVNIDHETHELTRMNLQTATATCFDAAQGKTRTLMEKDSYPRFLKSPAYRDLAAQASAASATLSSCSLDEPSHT
Target sequence (P09471 whole entry, looked up): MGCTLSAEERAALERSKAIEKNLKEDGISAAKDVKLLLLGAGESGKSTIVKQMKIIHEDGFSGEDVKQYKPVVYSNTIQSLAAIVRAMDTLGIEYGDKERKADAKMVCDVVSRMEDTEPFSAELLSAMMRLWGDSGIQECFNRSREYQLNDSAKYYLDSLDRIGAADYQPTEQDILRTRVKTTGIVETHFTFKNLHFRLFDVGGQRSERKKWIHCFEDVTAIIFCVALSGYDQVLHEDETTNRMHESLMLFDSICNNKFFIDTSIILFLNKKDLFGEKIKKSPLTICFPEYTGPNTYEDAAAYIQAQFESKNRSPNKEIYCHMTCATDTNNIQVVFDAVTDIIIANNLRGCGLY
RGS7-Gao reg = human RGS7-Galphao interaction regulation | P09471 | Multiplexed bead flow cytometry, RGS7-Galphao binding; actives lie on both sides | binding response (% of control), % at 10 µM | 220,000 tested, 0.35% active | AID 1439; in the data active means binding response below about 49% or above about 150%; inconclusive means no clear call, values can overlap the other calls; inactive means in between;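 further: fluorescent Galphao held in activated GDP-AlF4 state binding bead-coupled RGS7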
Target sequence (P09471 whole entry, looked up): as above
RGS8-Gao reg = modulates binding of RGS8 to human Galphao; multiplexed bead flow cytometry; actives lie on both sides; response (percent of control binding), % at 10 µM; 220,000 tested, 0.34% active; AID 1423; in the data active means response below about 60% or above about 140%; inactive means in between;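 further: Galphao activated as the GDP aluminium fluoride complex binding bead-coupled RGS8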
RGS4-Gao reg = human RGS4-Galphao interaction regulation; Multiplexed bead flow cytometry, RGS4-Galphao binding; actives lie on both sides; binding response (% of control), % at 10 µM; 220,000 tested, 0.33% active; AID 1415; in the data active means binding response below about 49% or above about 150%; inactive means in between;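 further: fluorescent Galphao activated with aluminum fluoride binding bead-coupled RGS4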
Avidin bead fluor = avidin bead compound fluorescence profile | Avidin beads, compound fluorescence 488/530 nm, flow cytometry; stronger effect = higher value | 220,000 tested, 0.38% active | fluorescence (KMESF) at 10 µM; in the data active means fluorescence above about 47
GSH fluor = GSH bead compound fluorescence profile. 190,000 tested, 0.25% active. GSH beads flow cytometry, compound fluorescence 488/530 nm; stronger effect = higher value. fluorescence (KMESF) at 10 µM; in the data active means fluorescence above about 89;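 further: glutathione beads carrying GST-tagged Bcl family fusion proteins plus one bare bead set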
Avidin counter = interferes with biotinylated probe binding to avidin beads | shares compounds with RGS16-Gao | streptavidin beads, fluorescein-biotin binding, flow cytometry | inhibition, % at 10 µM | 1,700 tested, under 10 active | AID 1783;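 active means inhibition above 50%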;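 further: median green fluorescence of gated singlet beads compared with DMSO control wells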
RGS8-Gao confirm = confirmation of regulators of human RGS8-Galphao interaction | shares compounds with RGS16-Gao | bead-based flow cytometry RGS8-Galphao binding, fluorescence; actives lie on both sides | binding response (% of control), % at 10 µM | 1,700 tested, 3% active | AID 1836; in the data active means binding response below about 72% or above about 130%; inactive means in between;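 further: Galphao activated as GDP AlF4 complex before binding bead RGS8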
RGS7-Gao confirm = RGS7-Galphao interaction regulation, single point confirmation | shares compounds with RGS16-Gao | bead-based flow cytometry RGS7-Galphao binding; actives lie on both sides | response (percent of control binding), % at 10 µM | 1,700 tested, 7.8% active | AID 1837; in the data active means response below about 75% or above about 130%; inactive means in between;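 further: fluorescent Galphao activated with GDP and aluminum fluoride binding bead-coupled RGS7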
RGS16-Gao conf = confirmation of regulators of human RGS16-Galphao interaction. shares compounds with RGS16-Gao. bead-based flow cytometry, RGS16-Galphao binding; actives lie on both sides. response (% of control binding), % at 10 µM. 1,700 tested, 4% active; in the data active means response below about 74% or above about 130%; inactive means in between;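 further: Galphao activated as the GDP aluminium fluoride complex binding bead-coupled RGS16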
RGS4-Gao single = RGS4-Galphao interaction regulation, single point confirmation; shares compounds with RGS16-Gao; RGS4-Galphao binding, multiplexed bead flow cytometry; actives lie on both sides; binding response (% of control), % at 10 µM; 1,700 tested, 4% active; in the data active means binding response below about 74% or above about 130%; inactive means in between
RGS19-Gao single = RGS19-Galphao interaction regulation, single point confirmation. response (percent of control binding), % at 10 µM. bead-based flow cytometry RGS19-Galphao binding; actives lie on both sides. 1,700 tested, 5% active. AID 1841. shares compounds with RGS16-Gao; in the data active means response below about 50% or above about 160%; inactive means in between
Each line names hits and unclear results; the compound was inactive in the other large screens (follow-up assays come after a bar, where shown); [ ] = another dose, or the depositor's remark.

O=C(NCCc1ccccn1)C(F)(F)C(F)(F)C(F)(F)C(F)(F)C(F)(F)C(F)(F)C(F)(F)C(F)F	none
CC(C)c1cccc(C(C)C)c1NC(=O)COC(=O)C1=COCCO1	RGS7-Gao reg inconclusive
C=CCOC(=O)C(=O)/C=C/c1c(C)n(C)n(-c2ccccc2)c1=O	RGS7-Gao reg 154.2[activator], RGS4-Gao reg 150.4[activator] | Avidin counter inactive | RGS8-Gao confirm inactive | RGS7-Gao confirm inactive | RGS16-Gao conf inactive | RGS4-Gao single inactive | RGS19-Gao single inactive
Fc1ccc(Cn2nnnc2C(c2ccc(Cl)cc2)N2CCSCC2)cc1 (configuration not stated)	none
COc1cc(/C=N/NC(=O)Cn2ccc(C(F)(F)F)n2)cc(OC)c1OC	RGS16-Gao 14.2, RGS7-Gao reg 23.3, RGS8-Gao reg 20.0, RGS4-Gao reg 31.1 | Avidin counter inactive | RGS8-Gao confirm inactive | RGS7-Gao confirm inactive | RGS16-Gao conf inactive | RGS4-Gao single inactive | RGS19-Gao single inactive
C=C(C)CC(NCCc1ccccc1)c1ccco1 (configuration not stated)	RGS4-Gao reg 156[activator] | Avidin counter inactive | RGS8-Gao confirm inactive | RGS7-Gao confirm inactive | RGS16-Gao conf inactive | RGS4-Gao single inactive | RGS19-Gao single inactive
CC(C)CNC(=O)CCCc1ccccc1	none
Cc1c(N2CCCC2)cc2c(c1NC(=O)c1ccccc1Cl)C(C)(C)CC2(C)C	RGS7-Gao reg inconclusive, RGS4-Gao reg 156[activator] (no result: GSH fluor) | Avidin counter inactive | RGS8-Gao confirm inactive | RGS7-Gao confirm inactive | RGS16-Gao conf inactive | RGS4-Gao single inactive | RGS19-Gao single inactive
CCc1ccc(/C=C2/C(=O)N(CC)C(=S)N2C)s1	RGS7-Gao reg 199[activator], RGS8-Gao reg 170[activator], RGS4-Gao reg 198[activator] | Avidin counter inactive | RGS8-Gao confirm inactive | RGS7-Gao confirm inactive | RGS16-Gao conf inactive | RGS4-Gao single inactive | RGS19-Gao single inactive
COCCn1nnnc1C(C(C)C)N1CCC(Cc2ccccc2)CC1 (configuration not stated)	RGS4-Gao reg 155[activator] | Avidin counter inactive | RGS8-Gao confirm inactive | RGS7-Gao confirm inactive | RGS16-Gao conf inactive | RGS4-Gao single inactive | RGS19-Gao single inactive
CCc1nnc(SCc2ccc(C(=O)OC)o2)n1N	GSH fluor 258
Cc1cc(C)cc(NC(=S)NCc2ccc(S(N)(=O)=O)cc2)c1	none (no result: RGS7-Gao reg, Avidin bead fluor) | Avidin counter inactive | RGS8-Gao confirm inactive | RGS7-Gao confirm inactive | RGS16-Gao conf inactive | RGS4-Gao single inactive | RGS19-Gao single inactive
O=C(N/N=C/c1nn(-c2ccccc2)cc1-c1ccc(Cl)cc1)c1ccncc1	none
COc1cc(NC(=O)c2cccs2)c(OC)cc1NC(=O)CCC(=O)Nc1ccc2ncccc2c1	none
Cc1cc(C(=O)CSc2nc3ccccc3c(=O)n2C)c(C)n1Cc1ccc2c(c1)OCO2	RGS16-Gao active[activator], RGS4-Gao reg active[activator], Avidin bead fluor 152 (no result: RGS8-Gao reg) | Avidin counter inactive | RGS8-Gao confirm inactive | RGS7-Gao confirm inactive | RGS16-Gao conf inactive | RGS4-Gao single inactive | RGS19-Gao single inactive
CC1(C)CC2CC(C)(CN2/C=C2/CCCCC2=O)C1 (configuration not stated)	RGS7-Gao reg inconclusive (no result: GSH fluor)
CCN(CC)S(=O)(=O)c1cccc(C(=O)N/N=C/c2ccc(N3CCOCC3)cc2)c1	none
CCCc1cc(=O)[nH]c(SCC(=O)c2ccc3c(c2)NC(=O)CO3)n1	RGS16-Gao 342.4[activator], RGS7-Gao reg inconclusive, RGS8-Gao reg 150.5[activator], RGS4-Gao reg 387.0[activator], Avidin bead fluor 179 (no result: GSH fluor) | Avidin counter inactive | RGS8-Gao confirm inactive | RGS7-Gao confirm inactive | RGS16-Gao conf inactive | RGS4-Gao single inactive | RGS19-Gao single inactive
CN1CCN(c2nc3c(c(=O)n(C)c(=O)n3C)n2CC(=O)C23CC4CC(CC(C4)C2)C3)CC1	RGS4-Gao reg 157[activator] | Avidin counter inactive | RGS8-Gao confirm inactive | RGS7-Gao confirm inactive | RGS16-Gao conf inactive | RGS4-Gao single inactive | RGS19-Gao single inactive
CC[n+]1c(/C=C2/C=C(C)CC(C)(C)C2)sc2ccc(OC)cc21	RGS7-Gao reg 162.7[activator], RGS4-Gao reg 181.0[activator], Avidin bead fluor 95
COc1cc(OC)cc(C(=O)N2CCN(C(=O)COc3ccc4ccccc4c3)CC2)c1	none
CC(=O)N/N=C(\C)c1cccc(NC(=O)c2cccs2)c1	RGS7-Gao reg -112.2, RGS8-Gao reg 33.8, RGS4-Gao reg -635.8 | Avidin counter inactive | RGS8-Gao confirm inactive | RGS7-Gao confirm inactive | RGS16-Gao conf inactive | RGS4-Gao single inactive | RGS19-Gao single inactive
CCNC(=O)Cn1c(=O)c(=O)n(Cc2ccccc2)c2ccc(Cl)cc21	RGS16-Gao 243[activator], RGS7-Gao reg 171[activator], RGS4-Gao reg 162[activator], Avidin bead fluor 57 | Avidin counter inactive | RGS8-Gao confirm inactive | RGS7-Gao confirm inactive | RGS16-Gao conf inactive | RGS4-Gao single inactive | RGS19-Gao single inactive
COc1ccc(Cc2noc(CN(C)CCN3CCc4ccccc4C3)n2)cc1OC	none
O=C(CSc1nc2ncc(Cl)cc2[nH]1)NCC(=O)Nc1ccc(F)c(F)c1F	RGS7-Gao reg inconclusive (no result: GSH fluor)
C=CCNC(=O)c1ccc(Cn2c(=S)[nH]c3cc4c(cc3c2=O)OCO4)cc1	Avidin bead fluor 47
O=C(NC(=S)Nc1ccccc1N1CCOCC1)c1ccc(-c2ccccc2F)o1	RGS7-Gao reg inconclusive (no result: GSH fluor)
COc1cccc(CSc2nnc(C(F)(F)F)n2Cc2ccc(F)cc2)c1	RGS16-Gao 0.4, RGS7-Gao reg 12, RGS8-Gao reg 12, RGS4-Gao reg 20
COc1ccc(NC(=O)Nc2ncccc2C)cc1	none
O=C(/C=C/c1ccc([N+](=O)[O-])cc1)NCCSc1ccccc1	none
Cc1ccccc1CSc1ccc2nnc(-c3ccccn3)n2n1	none
O=C(CSc1nnc2n1CCCN2)c1ccc(Cl)cc1	RGS7-Gao reg -278, RGS8-Gao reg -19, RGS4-Gao reg active[activator] | Avidin counter inactive | RGS8-Gao confirm inactive | RGS7-Gao confirm inactive | RGS16-Gao conf inactive | RGS4-Gao single inactive | RGS19-Gao single inactive
C/C(=N/NC(=O)c1cccs1)c1cccc(NC(=O)C2CC2)c1	none (no result: Avidin bead fluor)
COc1ccc(N2CCN(Cc3oc(CO)cc(=O)c3O)CC2)cc1	GSH fluor 250
CCn1nnc(NC(=O)c2cccnc2Cl)n1	GSH fluor 259
CN(C)c1nc(SCC#N)nc(N(C)C)n1	Avidin bead fluor 59
CCOC1CC(C)(C)NC(=S)N1 (configuration not stated)	none
CC(Oc1ccc2oc(-c3ccccc3)c(C(=O)O)c2c1)C(=O)O (configuration not stated)	none
O=C(O)CCNS(=O)(=O)c1ccc2ccccc2c1	none
CC1CC(C)CN(C(=O)/C=C/c2ccc([N+](=O)[O-])s2)C1 (configuration not stated)	RGS16-Gao 11, RGS7-Gao reg 15, RGS8-Gao reg 14, RGS4-Gao reg 18 (no result: Avidin bead fluor) | Avidin counter inactive | RGS8-Gao confirm inactive | RGS7-Gao confirm 47 | RGS16-Gao conf inactive | RGS4-Gao single 58 | RGS19-Gao single inactive
Cn1nc(Oc2nc(N3CCOCC3)nc(N3CCOCC3)n2)ccc1=O	RGS7-Gao reg -4.9, RGS8-Gao reg 11.6, RGS4-Gao reg -22.7 | Avidin counter inactive | RGS8-Gao confirm inactive | RGS7-Gao confirm inactive | RGS16-Gao conf inactive | RGS4-Gao single inactive | RGS19-Gao single inactive
COc1ccc(NC(=O)CCN2CCN(S(=O)(=O)c3ccc(OC)cc3)CC2)cc1	none
CCOC(=O)c1c(-c2cccs2)csc1NC(=O)CN(CC)CC	RGS7-Gao reg 41.9, RGS8-Gao reg 54.6, RGS4-Gao reg 45.5 | Avidin counter inactive | RGS8-Gao confirm inactive | RGS7-Gao confirm inactive | RGS16-Gao conf inactive | RGS4-Gao single inactive | RGS19-Gao single inactive
COc1ccc([N+](=O)[O-])cc1NS(=O)(=O)c1ccc(Cl)c(C(=O)Nc2sc3c(c2C#N)CCCCC3)c1	none
O=c1oc2ccccc2cc1-c1nc2c(s1)CCc1ccccc1-2	none
Cc1cc(C)nc(NC2=NCCN2C(=S)Nc2ccc(C)c(C)c2)n1	RGS7-Gao reg inconclusive (no result: GSH fluor)
Cc1ccc(OCc2nnc(SCCN3CCOCC3)n2C)cc1	none
CSCCC(NS(=O)(=O)/C=C/c1ccccc1)C(=O)O (configuration not stated)	none
CCN(CC)S(=O)(=O)c1cccc(-c2nnc(SCCOc3ccccc3C)o2)c1	RGS16-Gao 211[activator], RGS7-Gao reg 153[activator], RGS4-Gao reg 177[activator] (no result: RGS8-Gao reg, Avidin bead fluor) | Avidin counter inactive | RGS8-Gao confirm inactive | RGS7-Gao confirm inactive | RGS16-Gao conf inactive | RGS4-Gao single inactive | RGS19-Gao single inactive
O=C(Nc1ccc(Cl)c(Cl)c1)Nc1ccc(Br)cc1F	none
CC(=O)c1ccc(-n2c(SCC(=O)c3c[nH]c4ccccc34)nc3ccccc3c2=O)cc1	RGS7-Gao reg 184.2[activator], RGS4-Gao reg 179.3[activator], Avidin bead fluor 2389 | Avidin counter inactive | RGS8-Gao confirm inactive | RGS7-Gao confirm inactive | RGS16-Gao conf inactive | RGS4-Gao single inactive | RGS19-Gao single inactive
CCC(C)NC(=O)C1c2cc(OC)c(OC)cc2C(=O)N(C)C1c1cccs1 (configuration not stated)	Avidin bead fluor 67
CC(C)(C)c1ccc(N=C2SCC(=O)N2Cc2cccs2)cc1	RGS7-Gao reg inconclusive (no result: GSH fluor)
